PI5P4Ka inh = qHTS for Inhibitors of phosphatidylinositol 5-phosphate 4-kinase (PI5P4K). PI5P4Kalpha enzyme, ADP-Glo luminescence, 60 min; stronger effect = lower value. max response, %. Phosphatidylinositol 5-phosphate 4-kinase type-2 alpha (Homo sapiens), P48426. hit rate 1.2% among 330,000; active means max response of -50% or lower; inconclusive means between -30% and -50%; inactive means -30% or higher; further: value at the top dose of about 77 µM; on the % scale 0 is the no-effect control and ±100 the full control effect
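Compounds were pin-transferred onto PI5P4Kalpha and substrate in HEPES pH 7.4 buffer with EGTA, CHAPS and 5% DMSO. ATP (5 microM final) started the reaction, which ran 60 minutes at room temperature before ADP-Glo detection.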
KDM4E inh = qHTS Assay for Inhibitors of Human Jumonji Domain Containing 2E (JMJD2E). Lysine-specific demethylase 4E (Homo sapiens), B2RXH2. JMJD2E catalytic domain, FDH-coupled NADH fluorescence (FDH is formaldehyde dehydrogenase). Potency, µM (highest dose often 57.1 µM), for the others: at the top dose activity change, negative = inhibition, hits mostly inhibitors. hit rate 1.6% among 230,000. AID 2147, 2009; active means well fitted inhibition curve with a large enough effect, not every such curve was filed as active; inconclusive means small, poorly fitted or top-dose-only effect, or another doubt; inactive means no such curve, though single readings can be large or run the other way;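 further: potency means the concentration at half of the fitted maximal effect; 0% = wells with enzyme and -100% = buffer wells without enzyme; nearly all actives have a fitted effect of over 50% in size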
Target sequence (B2RXH2 1-337 limits assumed): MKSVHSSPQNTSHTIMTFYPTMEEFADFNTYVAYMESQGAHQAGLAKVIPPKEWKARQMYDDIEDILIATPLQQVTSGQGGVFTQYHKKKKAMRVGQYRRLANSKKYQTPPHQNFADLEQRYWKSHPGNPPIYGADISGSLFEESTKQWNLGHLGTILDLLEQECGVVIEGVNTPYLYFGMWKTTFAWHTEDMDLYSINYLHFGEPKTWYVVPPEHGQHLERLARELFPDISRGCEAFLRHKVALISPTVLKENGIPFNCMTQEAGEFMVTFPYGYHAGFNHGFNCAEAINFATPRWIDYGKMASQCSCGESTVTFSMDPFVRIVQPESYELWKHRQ
L3MBTL1 block = qHTS Assay for the Inhibitors of L3MBTL1 | Lethal(3)malignant brain tumor-like protein 1 (Homo sapiens), Q9Y468 | AlphaScreen L3MBTL1–H3K9me1 peptide binding | Potency, µM (series often up to 57.1 µM), inactives show top-dose activity, negative = inhibition, most hits filed as inhibitors | hit rate 0.66% among 230,000; further: potency means the concentration at half of the fitted maximal effect; on the % scale 0 is the no-effect control and ±100 the full control effect; nearly all actives have a fitted effect of over 60% in size
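First, the protein-peptide complex forms for 30 min at room temperature (L3MBTL1 50 nM, biotinylated H3K9me1 peptide 75 nM). Next, compounds are pin-transferred and incubated 30 min. Finally, AlphaScreen beads are added and read after 30 min.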
JMJD2A Tudor = qHTS Assay for Inhibitors of JMJD2A-Tudor Domain. Potency, µM (series often up to 114 µM), for inactives: top-dose activity change, negative = inhibition, most hits filed as inhibitors. AID 504339, 2011. hit rate 4.4% among 390,000. Lysine-specific demethylase 4A (Homo sapiens), O75164. AlphaScreen JMJD2A-Tudor / H3K4me3 peptide binding; further: potency means the concentration at half of the fitted maximal effect; on the % scale 0 is the no-effect control and ±100 the full control effect; nearly all actives have a fitted effect of over 50% in size
BAZ2B inh = qHTS Assay for Inhibitors of BAZ2B; Bromodomain adjacent to zinc finger domain protein 2B (Homo sapiens), Q9UIF8; AlphaScreen BAZ2B-H3K14Ac peptide displacement; Potency, µM (doses to about 114 µM), inactives show at the top dose activity change, negative = inhibition, hits mostly inhibitors; hit rate 4.4% among 360,000; AID 504333, 2011; further: potency means the concentration at half of the fitted maximal effect; on the % scale 0 is the no-effect control and ±100 the full control effect; nearly all actives have a fitted effect of over 60% in size
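Multi-concentration screen (max 110 uM) measuring displacement of acetylated histone H3 peptide from BAZ2B by AlphaScreen, using 50 nM protein, 50 nM peptide and 10 ug/mL streptavidin donor plus Ni-chelate acceptor beads.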
HP1b binding inh = HTS for Inhibitors of HP1-beta Chromodomain Interactions with Methylated Histone Tails | Chromobox protein homolog 1 (Homo sapiens), P83916 | AlphaScreen HP1-beta / biotin-H3K9me3 peptide binding | Potency, µM (titrated, usually from 114 µM), without a hit: top-dose activity change, negative = inhibition, most hits filed as inhibitors | hit rate 0.56% among 390,000; further: potency means the concentration at half of the fitted maximal effect; nearly all actives have a fitted effect of over 70% in size
Target sequence (P83916 whole entry, looked up): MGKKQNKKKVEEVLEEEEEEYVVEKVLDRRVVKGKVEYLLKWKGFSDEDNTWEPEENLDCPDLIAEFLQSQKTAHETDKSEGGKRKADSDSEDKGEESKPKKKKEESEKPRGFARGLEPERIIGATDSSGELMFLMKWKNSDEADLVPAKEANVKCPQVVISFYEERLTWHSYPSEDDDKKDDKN
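Compound inhibition of the preformed complex between 50 nM HP1-beta and 50 nM biotinylated H3K9me3 peptide was read by AlphaScreen. Buffer was PBS pH 7.4 with 0.01% Tween-20. Incubations ran 30 min at room temperature, with 10 ug/mL donor/acceptor beads.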
Starred values were filed as active, the others as inactive; ? = inconclusive; nt = not tested or not shown; [ ] = another dose, or the depositor's remark. Most compounds without a hit are left out; they make up all but 5.7% or so of the library. Unless noted, the call rests on the fitted dose curve; in most records, active means well fitted inhibition curve with a large enough effect; inconclusive means small, poorly fitted or top-dose-only effect; inactive means no such curve, though single readings can be large or run the other way.

SMILES | PI5P4Ka inh | KDM4E inh | L3MBTL1 block | JMJD2A Tudor | BAZ2B inh | HP1b binding inh
Cc1cccc(/C=C/C(=O)c2ccc([N+](=O)[O-])o2)c1 | -8 | nt | 1% | -32% | ? | 17%
COc1ccc(N2C(=O)CSC23C(=O)N(CC(=O)NCCc2ccccc2)c2ccccc23)cc1 (stereo unspecified) | nt | nt | nt | -9% | 6%[57.1 µM] | 26%
Cc1ccc(CNC(=O)c2sc3nc4n(c(=O)c3c2C)CCCC4)cc1 | nt | nt | nt | ? | 50µM* | 21%
Clc1cccc(C2Nc3cccc4cccc(c34)N2)c1Cl | -2 | nt | -4%[2.29 µM] | 50µM* | 40µM* | ?
CC1CCCC(C)N1/N=C/c1ccc([N+](=O)[O-])cc1 (stereo unspecified) | -5 | nt | nt | 35µM* | 40µM* | ?
CCNC(=O)C1(C)CCN(Cc2cccc(Oc3ccccc3)c2)C1 (stereo unspecified) | -4 | nt | nt | nt | nt | nt
O=C(CSc1ccsc1[N+](=O)[O-])N1CCN(c2ccc(Cl)cc2)CC1 | -62* | 16% | ? | ? | ? | -16%
COCCOC(=O)C1=C(C)OC(N)=C(C#N)C1c1cc2cccc(C)c2nc1Cl (stereo unspecified) | 1 | 4% | 17% | -23% | 50µM* | 9%
COc1ccc(C(=O)Nc2nc3n(n2)C(c2ccc(Cl)cc2)C=C(c2ccccc2)N3)cc1OC (stereo unspecified) | nt | nt | nt | 56µM* | 28µM* | 26%
CCOC(=O)C1=C(CN2CCN(c3ccc(OC)cc3)CC2)NC(=O)NC1c1ccc(Cl)cc1 (stereo unspecified) | nt | nt | nt | 13µM* | nt | ?
CC(C)c1nc(-c2ccccc2)c(-c2ccccc2)[nH]1 | 3 | ? | nt | -5% | 1% | 6%
Cn1c2cc(C#N)sc2c2cnn(Cc3ccccc3F)c(=O)c21 | nt | nt | nt | -13% | nt | nt
O=S(=O)(NCCc1csc2nc(-c3ccc(F)cc3)nn12)c1ccc2c(c1)OCCO2 | nt | nt | nt | -6% | -2% | 27%
Cc1cccc(C(=O)OCc2cc(=O)n3nc(C4CC4)sc3n2)c1 | nt | nt | nt | 1% | 0% | 25%
CCC(=O)NC(c1ccccc1OC)c1ccc2cccnc2c1O (stereo unspecified) | nt | 25µM* | ? | 56µM* | 25µM* | 19%
O=C(c1cnn(-c2ccc(F)cc2)c1-n1cccc1)N1CCN(c2ccccc2)CC1 | nt | nt | nt | -13% | -6% | 27%
O=C(O)c1cc(N2N=C(C(F)(F)F)/C(=C/C=C/c3ccco3)C2=O)ccc1Cl | -93* | 3% | 1µM* | 1µM* | 13µM* | 1.6µM*
CC(C)Cn1c(-c2ccc(S(=O)(=O)N3CCCC3)cc2)csc1=Nc1ccccc1 | nt | nt | nt | ? | ? | -16%
O=C1c2cc(CO)cc(O)c2C(=O)c2c(O[C@@H]3OC(CO)[C@@H](O)[C@@H](O)[C@@H]3O)cccc21 (stereo partly specified) | -11 | nt | nt | -25% | nt | 7%
CCOc1c(Cl)cc(CNCc2ccccn2)cc1OC | -1 | -20% | -6% | -25% | 56µM* | 61%
CC(C)NCC(=O)Nc1c2c(nc3ccccc13)CCC2 | -1 | ? | 0% | 22µM* | 50µM* | -1%
COc1ccc(-c2nc(N3CCN(C)CC3)sc2-c2ccc(OC)cc2)cc1 | 12 | nt | nt | 22µM* | 28µM* | 50µM*
CCOCCCNCc1c(Cl)cccc1Cl | -6 | ? | 14% | 5µM* | ? | ?
CCCN(CCO)Cc1cccc(Br)c1 | nt | ? | 7% | 4.5µM* | 50µM* | ?
Cc1cccc(C(=O)NCCc2n[nH]c(=S)n2C)c1 | -10 | 2% | -17% | ? | -2% | 10%
COC(=O)[C@@]12C[C@@H](CC(=O)NCCc3ccccc3OC)C(=O)N(Cc3ccco3)C1=CCC(C)(C)C2 | -8 | nt | nt | nt | nt | nt
CCc1cccc(C)c1NC(=O)C(CC)Sc1nc2ccncc2[nH]1 (stereo unspecified) | nt | nt | nt | 3% | 3% | 47%

Source: PubChem (National Center for Advancing Translational Sciences (NCATS))
